Most compounds without a hit are left out; they make up all but 4.6% or so of the library.
TRHR PAM = qHTS for Small Molecule Agonists and Allosteric Enhancers of Human TRH Receptor: Primary Screen for Enhancers. Thyrotropin-releasing hormone receptor (Homo sapiens), P34981. TRHR cells, fluo-8 calcium fluorescence, EC20 TRH enhancement. enhancement, % at 2 µM. actives 0.66% (n = 360,000); in the data active means enhancement above about 30%
Target sequence (P34981 whole entry, looked up): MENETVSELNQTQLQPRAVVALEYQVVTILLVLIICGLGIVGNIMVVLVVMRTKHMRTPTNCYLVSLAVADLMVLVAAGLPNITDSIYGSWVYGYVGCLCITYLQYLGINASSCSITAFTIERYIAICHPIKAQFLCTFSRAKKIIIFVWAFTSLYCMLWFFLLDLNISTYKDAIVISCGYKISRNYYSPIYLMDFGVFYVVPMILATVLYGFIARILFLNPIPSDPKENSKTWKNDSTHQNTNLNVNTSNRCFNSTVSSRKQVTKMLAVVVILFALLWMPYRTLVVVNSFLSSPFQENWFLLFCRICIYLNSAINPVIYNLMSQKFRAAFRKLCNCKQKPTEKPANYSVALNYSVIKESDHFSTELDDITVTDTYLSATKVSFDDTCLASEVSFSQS
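TRHR-expressing cells loaded with fluo-8 calcium dye were read kinetically (ex 480/em 530) during compound addition, then stimulated with an EC20 of TRH (10 nM final). Enhancement of the Gq-mediated intracellular calcium response was scored.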
TRHR ag = qHTS for Small Molecule Agonists and Allosteric Enhancers of Human TRH Receptor: Primary Screen for Agonists; actives 0.18% (n = 360,000); activation, % at 2 µM; TRHR cells, calcium flux fluo-8, FDSS agonist mode
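TRHR-expressing cells loaded with fluo-8 calcium dye; 23 nL library compound pin-transferred, kinetic FDSS fluorescence (Ex 480/Em 530) recorded about 180 s for agonist-induced calcium release, before a 10 nM TRH EC20 addition for potentiator mode.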
D1 PAM = Potentiators of Human D1 Dopamine Receptor: qHTS; HEK293 TREx D1 cells, calcium flux, dopamine EC20 potentiation; potentiation, % at 10 µM; actives 0.036% (n = 360,000); in the data active means potentiation above about 30%
D1 agonist = Allosteric Agonists of the Human D1 Dopamine Receptor: qHTS; D(1A) dopamine receptor (Homo sapiens), P21728; HEK293 T-REx D1 cells, calcium flux, agonist mode; activation, % at 2 µM; actives 1% (n = 360,000)
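Tetracycline-induced HEK293 TREx D1 cells, force-coupled to calcium signalling, were dye-loaded with a no-wash calcium kit. Compound was pin-added after a 10 s baseline. Fluorescence was read kinetically at 1 cycle/s for 180 s, with calcium rises flagged as agonism.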
D1 antag = Antagonist of Human D 1 Dopamine Receptor: qHTS. activity change, negative = inhibition, % at 10 µM. HEK293 TREx D1 cells, calcium flux, dopamine EC80; hits give low values. actives 3.2% (n = 360,000); in the data active means activity change below about -30%
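Antagonism measured as reduced calcium response to an EC80 dopamine addition following 180 s compound pre-read; cells were inducible HEK293 Trex D1 plated overnight at 30 C, read kinetically at 1 cycle/sec.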
A number is an active result; 0 = inactive; - = no result shown. Unless noted, no stated cut-off is given here; in the data, active means activation above about 30%; inactive means the rest.

SMILES | TRHR PAM | TRHR ag | D1 PAM | D1 agonist | D1 antag
CCNC(=S)N1CCN(c2nc(-c3ccc(F)cc3)cs2)CC1 | 0 | 0 | 0 | 0 | 0
COc1ccc2oc(C(=O)OCC(=O)Nc3ccc(NC(C)=O)cc3)c(C)c2c1 | 38 | 0 | 0 | 0 | 0
Cc1cc(S(=O)(=O)NC2CCCCC2)ccc1-n1cnnn1 | 0 | 0 | 0 | 0 | -30.4
CSc1nnc(C)c(/C=C/NOCc2ccc(Cl)cc2)n1 | 0 | 0 | 0 | 0 | 0
Cc1ccc(/C=C/C2=NN(C)C(=O)CC2)cc1 | 30.3 | 0 | 0 | 0 | 0
COc1cc(OC)cc(-c2nc3nc(C)c(CCC(=O)Nc4ccc(C)c(C)c4)c(C)n3n2)c1 | 0 | 0 | 0 | 0 | -57
CCOc1ccc(Br)cc1CNCCSc1nnnn1-c1ccccc1 | 0 | 0 | 0 | 106 | -38
Cc1ccc(C(=O)NC(=S)Nc2ccccc2C(F)(F)F)cc1C | 0 | 0 | 0 | 0 | 0
Cc1c(/C=N/NC(=O)C(C)(C)Oc2ccc(Cl)cc2)cnn1C | 0 | 0 | 0 | 0 | 0
CCCCCCNc1nc2c(c(=O)n(C)c(=O)n2C)n1Cc1cccc(C)c1 | 0 | 0 | 0 | 0 | 0
CCSc1nnc(N2C(=O)C(O)=C(C(=O)c3ccco3)C2c2cccc(OC)c2)s1 (configuration not stated) | 0 | 0 | 0 | 76.9 | 0
CCC1=Nc2cc(C(=O)NC3CCCC3)ccc2Sc2ccc(Cl)cc21 | 0 | 0 | 0 | 0 | -33.8
CC(C)(C)NC(=O)c1cccc(NC(=O)CSc2ccc(Cl)cc2)c1 | 0 | 0 | 0 | 0 | -59
CCOC(=O)c1ccccc1Nc1cc(C)nc2nc(-c3ccco3)nn12 | 0 | 0 | 0 | 74 | -32
O=C(C1CCN(CC2CC=CCC2)CC1)N(CCc1ccccc1)Cc1ccccc1 (configuration not stated) | 0 | 0 | 0 | 0 | 0
O=[N+]([O-])c1ccccc1OCCN1CCCC1 | 0 | 0 | 0 | 0 | -38
CN1CCN(S(=O)(=O)c2cccc(C(=O)NC3(C)CCS(=O)(=O)C3)c2)CC1 (configuration not stated) | 0 | 0 | 0 | 0 | 0
CCOC(=O)Cn1c(=O)n(CC2CCCO2)c2nc(-c3ccc(OC)cc3OC)nc(C(N)=O)c21 (configuration not stated) | 42.4 | 0 | 0 | 0 | 0
CCCn1c(SCC(=O)O)nc2ccccc21 | 0 | 0 | 0 | 0 | -87.9
O=S(=O)(Nc1cccc(S(=O)(=O)N2CCOCC2)c1)c1ccc(Cl)s1 | 0 | 0 | 0 | 0 | 0
Cn1cccc1C(=O)N/N=C/c1c(Cl)cccc1Cl | 0 | 0 | 0 | 0 | 0
CCOc1ccc(CNC(=O)C2CCN(c3nc4ccccc4nc3C(F)(F)F)CC2)cc1OC | 0 | 0 | 0 | 0 | 0
CN(C)CCCN(C(=O)c1ccc2ccccc2c1)c1nc2cc3c(cc2s1)OCO3 | 0 | 0 | 0 | 36.3 | 0
Cc1ccc(OCCCCn2c(CO)nc3ccccc32)cc1 | 0 | 0 | 0 | 0 | -37
CC(=O)c1ccc(N2CCN(C(=O)Cc3ccccc3)CC2)c(F)c1 | 0 | 0 | 0 | 0 | 0
SMILES | TRHR PAM | TRHR ag | D1 PAM | D1 agonist | D1 antag
Cc1ccc2nc(N3C(=O)C(O)=C(C(=O)c4ccc(C)o4)C3c3cccc(O)c3)sc2c1 (configuration not stated) | 0 | 0 | 0 | 0 | -35
COCCN(C(=O)c1cccc(N2C(=O)CCC2=O)c1)c1nc(-c2ccc([N+](=O)[O-])cc2)cs1 | 0 | 0 | 0 | 0 | 0
Cc1ccc(NC(=O)Nc2nnc(N(C)Cc3ccccc3)s2)c(C)c1 | 0 | 0 | 0 | 0 | -40.7
COc1cc(CC(=O)OCC(=O)N2CC(C)CC(C)C2)cc(OC)c1OC (configuration not stated) | 0 | 0 | 0 | 0 | 0
O=C(c1ccc2nccnc2c1)N1CCN(c2cccc(C(F)(F)F)c2)CC1 | 31 | 0 | 0 | 0 | 0
COC(=O)N/N=C/C1=CCC2CC1C2(C)C (configuration not stated) | 0 | 0 | 0 | 0 | 0
COc1ccc(NC(=O)Nc2cc(C)cc(C)c2)cn1 | 0 | 0 | 0 | 0 | 0
CC(NC(=O)C1CCCN(C(=O)c2ccc(Cl)cc2)C1)c1cccc(C(F)(F)F)c1 (configuration not stated) | 0 | 0 | - | 0 | -37
O=C(Nc1ccc(O)cc1)C1CC=CCC1 (configuration not stated) | 0 | 0 | 0 | 0 | -100.0
O=C(NC(=S)Nc1ccc2cn[nH]c2c1)c1ccccc1 | 0 | 0 | 0 | 0 | -35
CCOC(=O)/C(=C\C=C1/Sc2cc(OCC)c(OCC)cc2N1CC)C(C)=O | 0 | 160 | 0 | 329 | -43
CCOC(=O)Cn1c(=N)n(CCOc2ccc(OC)cc2)c2ccccc21 | 0 | 0 | 0 | 0 | 0
COc1ccc(-n2c(C)cc(/C=C/c3nc(O)c([N+](=O)[O-])c(=O)[nH]3)c2C)cc1 | 0 | 0 | 0 | 0 | -54.5
COc1ccc(N2CCN(C(=O)NC3CCCCC3)CC2)cc1 | 0 | 0 | 0 | 0 | 0
CCOc1ccc(-n2c(SCc3ccccc3)nc3c([nH]c4ccccc43)c2=O)cc1 | 0 | 0 | 0 | 0 | 0
CC(C)c1nc2ccc(C(=O)Nc3ccccc3F)cc2o1 | 0 | 0 | 0 | 0 | 0
COc1ccc(S(=O)(=O)N2CCC(Oc3cccc(C(F)(F)F)c3)CC2)cc1OC | 0 | 0 | 0 | 0 | -36
CCc1ccc(N(CC)C(=O)Cn2c(=O)oc3ccccc32)cc1 | 0 | 0 | 0 | 0 | 0
CCn1c(SCc2ccc(Cl)cc2Cl)nc2nc3c(cc2c1=O)CCCC3 | 0 | 0 | 0 | 0 | -43.1
COc1ccc(CNC(=O)CSc2nnc(C3CC3)n2C2CC2)cc1 | 0 | 0 | 0 | 0 | 0
Cc1ccc(NC(=O)C2CCCN(S(=O)(=O)c3c(C)n[nH]c3C)C2)c(C)c1 (configuration not stated) | 0 | 0 | 0 | 0 | 0
CCOc1ccc(CNC(=O)c2ccc3c(c2)nc2n3CCOC2)cc1OC | 0 | 0 | 0 | 0 | 0
Clc1ccc(-n2ncc3c(NCc4ccco4)ncnc32)cc1 | 0 | 0 | 0 | 0 | -44
O[C@@H]1[C@@H](O)C=C2CCN3Cc4cc5c(cc4[C@H]1C23)OCO5 (some centres not stated) | 0 | 0 | 0 | 0 | 0
Nc1nonc1N/N=C/c1c(O)ccc2ccccc12 | 0 | 0 | 0 | 31 | 0

Source: PubChem BioAssay (National Center for Advancing Translational Sciences (NCATS))
